The nature of assay [1]: NCI Yeast Anticancer Drug Screen. Data for the rad50 strain (AID 155).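 Further: 0% = growth of vehicle-only cultures of the same strain.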 The settings on record: S. cerevisiae rad50 strain growth inhibition, stronger effect = higher value. The gist of the method: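 Vehicle-treated cultures provide the reference for the growth inhibition reported for compound-exposed, repair-deficient yeast.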
A short description of assay [2]: NCI Yeast Anticancer Drug Screen. Data for the mec2-1 strain (AID 157). The note with it: S. cerevisiae mec2-1 strain, stronger effect = higher value. The gist of the method: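 Each compound was tested on mec2-1 yeast, a strain altered in DNA damage repair or cell cycle control. Growth inhibition is reported relative to vehicle.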
Assay [3] is described as follows: NCI Yeast Anticancer Drug Screen. Data for the sgs1 mgt1 strain (AID 161).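 Further: 0% = growth of cultures given vehicle only.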 The note with it: S. cerevisiae sgs1 mgt1 strain, stronger effect = higher value. An outline of the steps: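 Mutant yeast exposed to compound; growth scored against vehicle-only wells.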
The nature of assay [4]: NCI Yeast Anticancer Drug Screen. Data for the cln2 rad14 strain (AID 165).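 Further: 0% = growth equal to vehicle treated cultures.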 The note with it: S. cerevisiae cln2 rad14 strain, stronger effect = higher value. An outline of the steps: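 Test compounds were added to cln2 rad14 yeast cultures; inhibition of growth was then determined by comparison with vehicle treatment.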
Assay [5] can be described thus: NCI Yeast Anticancer Drug Screen. Data for the bub3 strain (AID 167). The settings on record: S. cerevisiae bub3 mutant strain, stronger effect = higher value. An outline of the steps: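 Mutant yeast screening strain plus compound; vehicle-treated cultures serve as the 0% inhibition reference.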
The nature of assay [6]: NCI Yeast Anticancer Drug Screen. Data for the mlh1 rad18 strain (AID 175). The note with it: S. cerevisiae mlh1 rad18 strain growth inhibition, stronger effect = higher value. An outline of the steps:
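Inhibition values reflect reduced growth of mutant yeast versus vehicle-treated controls following compound exposure; the mutations affect DNA damage repair.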

Setting [7] is: at 5.0 µM (retest, dose inferred, filed as 0.5).
Setting [8] is: at 50.0 µM (retest, dose inferred, filed as 5.0).

“And” between values parts separate entries of the source, which are not always exact repeats. Identical values can stand only once. This is part of a sample that, as a whole, favours compounds with a hit. Of some 79,000 tested, about 15% had one in any assay. The source made the active and inactive calls. No stated cut-off is given here; in the data, active means growth inhibition above about 70%; inactive means the rest.

As for `CC(=O)Nc1nc(N)c2ncn(C3OC(C(O)CO)C(O)C3O)c2n1` (stereo unspecified), the growth inhibition in assay [1] (setting [7]) is 0% (inactive); in assay [1] (setting [8]), 1% (inactive); in assay [1] (at 50.0 µM) it was 1.75% (inactive) and -3.5% (inactive); in assay [2] (setting [7]), 0% (inactive); in assay [2] (setting [8]) it was 1% (inactive); in assay [2] (at 50.0 µM), 0.35% (inactive) and -7.5% (inactive). The growth inhibition was -3% (inactive) in assay [3] (setting [7]); -1% (inactive) in assay [3] (setting [8]); 3% (inactive) and 1.8% (inactive) in assay [3] (at 50.0 µM); 1% (inactive) in assay [4] (setting [7]); 0% (inactive) in assay [4] (setting [8]); 53.5% (inactive) and -80% (inactive) in assay [4] (at 50.0 µM). Moreover, the growth inhibition was 1% (inactive) in assay [5] (setting [7]); 0% (inactive) in assay [5] (setting [8]); -10.2% (inactive) and 10.1% (inactive) in assay [5] (at 50.0 µM); -1% (inactive) in assay [6] (setting [7]); 3% (inactive) in assay [6] (setting [8]); 18.9% (inactive) and -12.4% (inactive) in assay [6] (at 50.0 µM).

With `CCN(C(=O)C(Cl)Cl)C(Cc1ccccc1)c1ccccc1` (stereo unspecified), the growth inhibition was -1% (inactive) in assay [1] (setting [7]); 58% (inactive) in assay [1] (setting [8]); 91.5% (active) in assay [1] (at 50.0 µM); -1% (inactive) in assay [2] (setting [7]); 61% (inactive) in assay [2] (setting [8]); 96.3% (active) in assay [2] (at 50.0 µM). Further, the growth inhibition is -1% (inactive) in assay [3] (setting [7]); 80% (active) in assay [3] (setting [8]); 93.8% (active) in assay [3] (at 50.0 µM); -4% (inactive) in assay [4] (setting [7]); 74% (active) in assay [4] (setting [8]); 86.8% (active) in assay [4] (at 50.0 µM). In addition, the growth inhibition is 10% (inactive) in assay [5] (setting [7]); 61% (inactive) in assay [5] (setting [8]); 86.8% (active) in assay [5] (at 50.0 µM); 2% (inactive) in assay [6] (setting [7]); 72% (active) in assay [6] (setting [8]); 86% (active) in assay [6] (at 50.0 µM).

In the case of `C=CC(=O)O`, the growth inhibition in assay [1] (setting [7]) is -2% (inactive); in assay [1] (setting [8]), -1% (inactive); in assay [1] (at 50.0 µM), 9.85% (inactive) and 32.4% (inactive); in assay [2] (setting [7]), -1% (inactive); in assay [2] (setting [8]) it was 0% (inactive); in assay [2] (at 50.0 µM), 21.9% (inactive) and -20.6% (inactive). The growth inhibition in assay [3] (setting [7]) is -1% (inactive); in assay [3] (setting [8]), 2% (inactive); in assay [3] (at 50.0 µM), -3.35% (inactive) and 18.4% (inactive); in assay [4] (setting [7]), 0% (inactive); in assay [4] (setting [8]), 1% (inactive); in assay [4] (at 50.0 µM), 20.8% (inactive) and 9.55% (inactive). The growth inhibition was 1% (inactive) in assay [5] (setting [7]); 3% (inactive) in assay [5] (setting [8]); 47% (inactive) and 30.1% (inactive) in assay [5] (at 50.0 µM); 1% (inactive) in assay [6] (setting [7]); -1% (inactive) in assay [6] (setting [8]); 47.5% (inactive) and 39% (inactive) in assay [6] (at 50.0 µM).

On to `CN(CCN1C(=O)c2cccc3cccc(c23)C1=O)CCN1C(=O)c2cccc3cccc(c23)C1=O`, for which the growth inhibition is 97% (active) in assay [1] (setting [7]); 96% (active) in assay [1] (setting [8]); 98.5% (active) in assay [1] (at 50.0 µM); 20% (inactive) in assay [2] (setting [7]); 97% (active) in assay [2] (setting [8]); 98.2% (active) in assay [2] (at 50.0 µM). The growth inhibition in assay [3] (setting [7]) is 69% (inactive); in assay [3] (setting [8]) it was 97% (active); in assay [3] (at 50.0 µM), 97.2% (active); in assay [4] (setting [7]), 15% (inactive); in assay [4] (setting [8]), 90% (active); in assay [4] (at 50.0 µM) it was 83.6% (active). Further, the growth inhibition in assay [5] (setting [7]) was -2% (inactive); in assay [5] (setting [8]), 95% (active); in assay [5] (at 50.0 µM) it was 96% (active); in assay [6] (setting [7]), 47% (inactive); in assay [6] (setting [8]), 97% (active); in assay [6] (at 50.0 µM) it was 98.1% (active).

As to `CCCCCCC(C(=O)OCC)N1C(=O)c2ccccc2S1(=O)=O` (stereo unspecified), the growth inhibition in assay [1] (setting [7]) was -3% (inactive); in assay [1] (setting [8]), 36% (inactive); in assay [1] (at 50.0 µM) it was 2.55% (inactive); in assay [2] (setting [7]), -5% (inactive); in assay [2] (setting [8]), 10% (inactive); in assay [2] (at 50.0 µM) it was 21.7% (inactive). Also, the growth inhibition in assay [3] (setting [7]) is -4% (inactive); in assay [3] (setting [8]), 65% (inactive); in assay [3] (at 50.0 µM), 30.5% (inactive); in assay [4] (setting [7]), -3% (inactive); in assay [4] (setting [8]), 16% (inactive); in assay [4] (at 50.0 µM), 12.2% (inactive). Besides, the growth inhibition in assay [5] (setting [7]) was 10% (inactive); in assay [5] (setting [8]), 55% (inactive); in assay [5] (at 50.0 µM), 88.5% (active); in assay [6] (setting [7]) it was 5% (inactive); in assay [6] (setting [8]), 36% (inactive); in assay [6] (at 50.0 µM), 61.9% (inactive).

Take `CCCCCCCCCCCCCCCCCCOCC(O)CO` (stereo unspecified): the growth inhibition in assay [1] (setting [7]) is 0% (inactive); in assay [1] (setting [8]), -1% (inactive); in assay [1] (at 50.0 µM), 45.5% (inactive); in assay [2] (setting [7]) it was -2% (inactive); in assay [2] (setting [8]) it was -1% (inactive); in assay [2] (at 50.0 µM), 55.6% (inactive). Moreover, the growth inhibition is -1% (inactive) in assay [3] (setting [7]); -1% (inactive) in assay [3] (setting [8]); 62.6% (inactive) in assay [3] (at 50.0 µM); -1% (inactive) in assay [4] (setting [7]); -7% (inactive) in assay [4] (setting [8]); 34.2% (inactive) in assay [4] (at 50.0 µM). The growth inhibition in assay [5] (setting [7]) is 2% (inactive); in assay [5] (setting [8]), -1% (inactive); in assay [5] (at 50.0 µM), 64.7% (inactive); in assay [6] (setting [7]), -3% (inactive); in assay [6] (setting [8]), -13% (inactive); in assay [6] (at 50.0 µM), 57% (inactive).

For `N#Cc1c(/N=C/c2ccccc2Cl)sc2c1CCC2`, the growth inhibition is 18% (inactive) in assay [1] (setting [7]); -14% (inactive) in assay [1] (setting [8]); 20.1% (inactive) in assay [1] (at 50.0 µM); -14% (inactive) in assay [2] (setting [7]); -4% (inactive) in assay [2] (setting [8]); -0.55% (inactive) in assay [2] (at 50.0 µM). Besides, the growth inhibition was -1% (inactive) in assay [3] (setting [7]); 10% (inactive) in assay [3] (setting [8]); 12.1% (inactive) in assay [3] (at 50.0 µM); 26% (inactive) in assay [4] (setting [7]); 11% (inactive) in assay [4] (setting [8]); 4.2% (inactive) in assay [4] (at 50.0 µM). Besides, the growth inhibition is 0% (inactive) in assay [5] (setting [7]); -10% (inactive) in assay [5] (setting [8]); 23.9% (inactive) in assay [5] (at 50.0 µM); -1% (inactive) in assay [6] (setting [7]); -20% (inactive) in assay [6] (setting [8]); 13.2% (inactive) in assay [6] (at 50.0 µM).

(Values after PubChem BioAssay (NCI).)
